Assay outcomes from PubChem BioAssay.
A selection: hits, their analogues and other compounds. The true share with any hit is near 1.2%.
BH1578 lux ind = induces V. cholerae light production without autoinducers | 350,000 tested, 0.16% active | V. cholerae BH1578 lux reporter, luminescence, 6 h | activation, % at 18.7 µM; in the data active = activation mostly above about 9.7%, no sharp cut-off
PfHsp40 yeast = restores yeast growth despite PfHsp40 toxicity; 340,000 tested, 0.68% active; AID 504582; growth rescue, % at 12.5 µM; S. cerevisiae expressing PfHsp40, growth rescue, ATP luminescence; in the data active = growth rescue above about 28%, passing the limit was not always enough;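 also: yeast W303a lacking pdr1 and pdr3 grown in galactose medium; growth measured after three days at 30 °C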
TcdB inh = inhibitors of Clostridioides difficile toxin B glycohydrolase; TcdB glycohydrolase enzymatic assay, plate reader; P18177; inhibition, % at 9.99 µM; 350,000 tested, 0.24% active; in the data active = inhibition above about 10%
VHR inh abs = DUSP3 (human) phosphatase inhibition; recombinant VHR phosphatase, pNPP absorbance; inhibition, % at 13.3 µM; 290,000 tested, 0.52% active; P51452; in the data active = inhibition above about 50%
Target sequence (P51452 whole entry, looked up): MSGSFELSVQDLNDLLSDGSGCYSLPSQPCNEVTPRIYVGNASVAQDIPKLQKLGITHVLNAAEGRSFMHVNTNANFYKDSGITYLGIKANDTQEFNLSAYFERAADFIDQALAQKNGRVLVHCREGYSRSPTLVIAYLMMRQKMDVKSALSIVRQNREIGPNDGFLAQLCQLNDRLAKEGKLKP
Yp Topo-I inh = Y. pestis Topo-I inhibition via cleavage products; Y. pestis Topo-I cleavage product accumulation, plate reader; activity, % at 10 µM; 360,000 tested, 0.064% active; AID 504884; in the data active = activity above about 50%, passing the limit was not always enough
Mtb BioA inh = inhibitors of Mycobacterium tuberculosis BioA enzyme; purified M. tuberculosis BioA enzyme, plate reader; inhibition, % at 9.99 µM; 360,000 tested, 0.096% active; in the data active = inhibition above about 40%
* hit, by the source's call; i = inactive; · = no result shown.

SMILES	BH1578 lux ind	PfHsp40 yeast	TcdB inh	VHR inh abs	Yp Topo-I inh	Mtb BioA inh
C/C(=N\NC(=O)c1ccc(N2CCCC2=O)cc1)c1ccncc1	0	-1	0	33	3	·
COc1cccc(NC(=O)CNC(=O)N2CC(=O)Nc3ccccc32)c1	-3	-1	3	57*	2	0
CCOC(=O)Cn1c(C(F)(F)F)nc2nc(Cl)c(Cl)nc21	2	-1	12*	·	1	·
Cc1ccc(S(=O)(=O)NCCCCCC(N)=O)cc1	i	0	·	22	4	0
Cn1c(C(=O)N2CCC(C(=O)N3CCOCC3)CC2)cc2sccc21	-1	0	1	53*	1	-1
Cc1cccc(NC(=S)N/N=C/c2ccc([N+](=O)[O-])s2)c1	i	56*	·	29	-5	0
CC(=O)c1ccc(NC(=O)C2=CC(c3ccc4c(c3)OCO4)=NS(=O)(=O)N2C)cc1	0	-1	2	56*	-12	5
O=C(CSc1nc2ccccc2c(=O)n1-c1ccc(F)cc1)Nc1ccc(C(=O)O)cc1	i	1	-2	·	-3	0
O=C1/C(=C\c2ccc3c(c2)OCO3)CCC/C1=C/c1ccc2c(c1)OCO2	1	0	·	15	28	·
Oc1c(Br)cc(Br)cc1CNc1ccc(F)cc1	0	187*	0	17	-2	·
CCCCOc1ccc(CNC(=S)N/N=C/c2ccc(OC)c(OC)c2)cc1	-6	1	·	27	15	0
CC(C)(C)NC(=O)CSCc1c(Cl)cccc1Cl	2	0	-1	-8	19	·
CCCCCc1ccc(OCCOCCn2c[n+](C)c3ccccc32)c(CCCCC)c1	0	55*	·	-20	0	·
COc1ccc2cnn(-c3ccc(OC(F)(F)F)cc3)c(=O)c2c1OC	1	10	0	6	2	0
COC(=O)COc1ccc(S(=O)(=O)NCCC2=CCCCC2)cc1	-8	2	·	-23	15	-1
CC1(C)CC(NC(=O)Cc2ccc(Cl)cc2)CC(C)(C)N1	i	0	1	53*	0	-1
O=C(NCc1ccc(F)cc1)C1CC(=O)N(C2CCCCCCC2)C1 (stereo not drawn)	i	0	2	56*	-2	5
COc1ccc2cnn(-c3ccccc3)c(=O)c2c1OC	i	66*	·	-5	0	-1
Cn1c(SCC(=O)NNC(=O)Cc2ccccc2)nnc1-c1ccccc1	31*	1	·	6	-2	·
CCOC(=O)Cc1cc(=O)n2[nH]c(-c3ccccc3)cc2n1	-6	2	2	9	-9	0
C[C@@H]1CN([C@H](C)CO)C(=O)c2cc(N(C)C)ccc2O[C@@H](C)CCCCO[C@H]1CN(C)Cc1ccc(C(F)(F)F)cc1	·	·	-24	·	·	0
Cc1ccc(S(=O)(=O)Nc2nc3ccccc3nc2N2CCN(c3ccccc3F)CC2)cc1	i	0	·	50*	1	1
COC(=O)c1ccc2c(c1O)C(=O)c1ccccc1C2=O	0	342*	·	9	-17	·
CCN(C(=O)c1ccc(C(C)(C)C)cc1)c1nnc(Cn2nnc3ccccc32)s1	i	2	·	23	35	0
CCc1nc2ccccc2c(=O)n1NC(=O)c1c(O)c2ccccc2n(CC)c1=O	-1	181*	-1	26	40	·
SMILES	BH1578 lux ind	PfHsp40 yeast	TcdB inh	VHR inh abs	Yp Topo-I inh	Mtb BioA inh
Cc1nnc(N/N=C/c2cccc(OCc3ccc(Cl)c(Cl)c3)c2)n1N	0	38*	·	-4	15	0
COc1ccc(CNCCc2ccc3c(c2)OCO3)cc1Br	-1	1	11*	14	6	-2
COc1ccc(CN2CCN(Cc3ccc(C(F)(F)F)cc3)CC2)cc1	1	0	3	-8	18	0
CCCCCOc1ccc(OC(=O)c2ccncc2)cc1	i	74*	·	20	20	·
CC(C)[C@H](NC(=O)c1ccccc1Cl)C(=O)OCC(=O)Nc1ccc(S(=O)(=O)N2CCOCC2)cc1	-4	1	3	·	18	0
OCC[C@@H]1C[C@@H](O)[C@H](O)[C@]2(CCCc3ccccc3O2)O1	i	-2	1	52*	5	-1
Cc1ccc(SCCNC(=O)c2ccc(C)c([N+](=O)[O-])c2)cc1	0	48*	·	22	2	4
O=C1OCC(CO)(CO)N=C1NNc1ccc(Cl)c(Cl)c1	-1	305*	-25	27	-10	4
C=CCn1cnc2c(c1=O)c1nc3ccccc3nc1n2/N=C/c1cccc(OC)c1OC	8	0	1	101*	-2	2
COc1ccc(S(=O)(=O)N2CCC(C(=O)NC3(C)CCS(=O)(=O)C3)CC2)cc1OC (stereo not drawn)	-1	-2	1	·	3	1
O=[N+]([O-])c1cc(C(F)(F)F)ccc1NCCc1c[nH]c2ccc(O)cc12	-4	484*	·	-7	-18	-1
Cc1cc(NC(=O)Cn2c(=O)oc3ccccc32)no1	-3	-1	1	·	-10	-1
Cc1ccc(NC(=O)c2ncn(CCCNCc3ccccc3)n2)cc1C	i	0	1	·	1	1
Cc1ccc(-n2c(=O)cc(NCc3cccnc3)[nH]c2=O)cc1	0	17	·	10	9	2
O=C1CCN(N=Nc2cccc(Cl)c2)N1	·	·	·	2	·	·
O=C(CN1C(=O)COc2ccccc21)c1cccc(Cl)c1	i	-1	·	30	6	3
Cc1cccc(Nc2nc(N)c([N+](=O)[O-])c(N3CC(C)CC(C)C3)n2)c1 (stereo not drawn)	i	64*	1	3	26	·
CCOCCCn1c(=O)c2ccccc2n2c(=S)[nH]nc12	i	0	25*	13	5	1
O=c1c(Cl)c(O)c2cccc3c4ccccc4n1c23	0	2	0	9	0	·
CCOC(=O)C1CCCN(C(=O)C2COc3ccccc3O2)C1 (stereo not drawn)	i	0	3	·	5	1
O=C(Oc1ccc(=O)n(-c2ccccc2)n1)c1ccc(Cl)cc1	i	-1	·	12	-3	1
O=C(COC(=O)c1ccc(Br)o1)NCc1ccc(F)cc1	-2	0	1	·	-1	0
COc1ccc(CCC(=O)NC(C)C)cc1	0	39*	0	-6	-12	-2
CCc1ccc(NC(=O)C(CC)Sc2nc3ccsc3c(=O)n2CCC(=O)O)cc1 (stereo not drawn)	i	0	0	-1	7	0
Cc1cc(C)c(N=Cc2c(O)c3ccccc3oc2=O)c(C)c1	i	66*	0	30	-2	-2
O=C(NNC(=O)c1cc(Cl)ccc1O)c1ccc(NS(=O)(=O)c2cccs2)cc1	-6	351*	0	·	-9	-1
